# Assay results: PubChem BioAssay (EPA / NIEHS)
# Calls of active or inactive are those of the source. Rule for the calls: active = hit-call score of the fitted dose curve at least 0.9, where 1 is the maximum; inactive = score below 0.9.
# Target: Transcriptional activator Myb (Homo sapiens) (UniProt P10242)
# Assay: ATG_Myb_CIS: Attagene CIS-FACTORIAL HepG2 Assay for human Myeloblastosis (Myb) Proto-Oncogene Transcription Factor (AID 2282986)
# Details: HepG2 Attagene CIS-FACTORIAL Myb reporter transcription; actives raise or lower the signal
# Outline: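 Transiently transfected HepG2 cells, treated 24 h. Reporter mRNA quantified by RT-PCR/capillary electrophoresis; bidirectional fit relative to DMSO.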
# Chain of Transcriptional activator Myb (Homo sapiens) (P10242 whole entry, looked up): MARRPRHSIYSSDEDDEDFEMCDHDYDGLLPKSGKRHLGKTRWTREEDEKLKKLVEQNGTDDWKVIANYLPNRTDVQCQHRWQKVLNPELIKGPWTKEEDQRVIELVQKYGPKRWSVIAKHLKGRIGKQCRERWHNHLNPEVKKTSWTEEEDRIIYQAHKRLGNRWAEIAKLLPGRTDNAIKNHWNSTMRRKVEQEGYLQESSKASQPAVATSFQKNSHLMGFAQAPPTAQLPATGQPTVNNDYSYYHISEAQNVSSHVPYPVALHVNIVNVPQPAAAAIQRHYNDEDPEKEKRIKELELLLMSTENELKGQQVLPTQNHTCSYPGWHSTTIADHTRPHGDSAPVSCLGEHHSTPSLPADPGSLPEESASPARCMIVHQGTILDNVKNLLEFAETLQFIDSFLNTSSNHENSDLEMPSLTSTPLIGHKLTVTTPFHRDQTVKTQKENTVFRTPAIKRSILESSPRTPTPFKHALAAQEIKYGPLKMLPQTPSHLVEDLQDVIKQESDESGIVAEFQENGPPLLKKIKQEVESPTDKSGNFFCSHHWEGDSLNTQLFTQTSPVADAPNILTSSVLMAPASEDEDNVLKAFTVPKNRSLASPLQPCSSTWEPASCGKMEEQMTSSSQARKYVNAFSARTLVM
Structure (SMILES),outcome,AC50
NC(O)(C(F)(F)F)C(F)(F)F,inactive,
N#CCCOCCC#N,inactive,
O=C=NCc1cccc(CN=C=O)c1,inactive,
CCN(CCO)S(=O)(=O)C(F)(F)C(F)(F)C(F)(F)C(F)(F)C(F)(F)C(F)(F)C(F)(F)C(F)(F)F,inactive,
COC(F)(C(F)F)C(F)(F)F (configuration not stated),inactive,
NCC(F)(F)C(F)(F)C(F)(F)C(F)(F)C(F)(F)C(F)(F)F,inactive,
CC(C)(C)c1cc(CCC(=O)OCC(COC(=O)CCc2cc(C(C)(C)C)c(O)c(C(C)(C)C)c2)(COC(=O)CCc2cc(C(C)(C)C)c(O)c(C(C)(C)C)c2)COC(=O)CCc2cc(C(C)(C)C)c(O)c(C(C)(C)C)c2)cc(C(C)(C)C)c1O,inactive,
CCCCOC(=O)[C@H](C)O,inactive,
Cc1ccc(S(=O)(=O)C(I)I)cc1,,17.4 µM (active)
O=C1c2c(O)ccc(Nc3ccc(CCO)cc3)c2C(=O)c2c([N+](=O)[O-])ccc(O)c21,inactive,
CN(N=O)C(=O)N[C@@H]1[C@@H](O)[C@H](O)[C@@H](CO)O[C@@H]1O,inactive,
O=C(O)C(F)(F)C(F)(F)C(F)(F)C(=O)O,inactive,
